Results published in article PMC7862700, “An all-to-all approach to the identification of sequence-specific readers for epigenetic DNA modifications on cytosine”.

Columns and labels:
Assay in all cases: DAPPL (digital affinity profiling via proximity ligation, sequencing); 10 mM Tris-HCl pH 7.5, 50 mM NaCl, 1 mM DTT, 4% glycerol, room temperature, 30 min; GST-TFs on glutathione beads, 16-mer random dsDNA library, 0.1% formaldehyde crosslink after washing; high values mean tight binding
Details in all cases: protein: recombinant; tags: N-terminal GST; dsDNA, one strand shown
FLI1 = target: T1, FLI1 (Homo sapiens, UniProt Q01543 1-452)
T1 sequence: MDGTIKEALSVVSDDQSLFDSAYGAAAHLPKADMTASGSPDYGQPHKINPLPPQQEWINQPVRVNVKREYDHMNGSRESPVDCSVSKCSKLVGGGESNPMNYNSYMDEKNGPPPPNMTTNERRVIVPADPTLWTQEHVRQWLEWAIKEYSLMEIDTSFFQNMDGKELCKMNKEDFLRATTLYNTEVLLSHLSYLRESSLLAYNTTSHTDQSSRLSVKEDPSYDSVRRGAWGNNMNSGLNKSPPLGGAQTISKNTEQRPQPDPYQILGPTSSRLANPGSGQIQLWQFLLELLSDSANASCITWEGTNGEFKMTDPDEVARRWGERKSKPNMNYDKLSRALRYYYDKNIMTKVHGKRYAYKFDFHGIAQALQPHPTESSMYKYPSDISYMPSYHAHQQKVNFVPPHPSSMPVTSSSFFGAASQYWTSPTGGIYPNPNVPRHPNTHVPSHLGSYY
Method in brief: (§1)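 Human transcription factors carrying a GST fusion were produced in yeast, bound to glutathione beads, tagged with DNA barcodes and pooled together with a tag-only sample. Each pool was held with 200 nmole of a random double-stranded 16-mer DNA library in Tris/NaCl/DTT/glycerol buffer for 30 min at room temperature, then washed, crosslinked in 0.1% formaldehyde, proximity-ligated with BsaI/T4 ligase (1 h, 37 °C), PCR-amplified and sequenced on an Illumina NextSeq500. Binding signal is the read frequency of each hexamer for a given factor divided by its frequency in the tag-only sample.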

ELK1 = target: T2, ELK1 (Homo sapiens, UniProt P19419 1-428)
T2 sequence: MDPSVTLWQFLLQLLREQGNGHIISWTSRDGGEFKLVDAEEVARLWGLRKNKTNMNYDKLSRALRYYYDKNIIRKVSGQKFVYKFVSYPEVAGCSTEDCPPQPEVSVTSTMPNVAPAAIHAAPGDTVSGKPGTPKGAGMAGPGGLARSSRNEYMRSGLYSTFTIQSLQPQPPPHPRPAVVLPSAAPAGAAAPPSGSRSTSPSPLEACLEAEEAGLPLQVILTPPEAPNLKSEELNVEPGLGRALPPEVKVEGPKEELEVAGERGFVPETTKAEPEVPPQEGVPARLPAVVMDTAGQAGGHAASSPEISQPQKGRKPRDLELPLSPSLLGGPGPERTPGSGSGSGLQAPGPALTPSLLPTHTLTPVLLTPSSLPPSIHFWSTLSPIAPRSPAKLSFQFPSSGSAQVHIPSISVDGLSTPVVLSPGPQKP
Method in brief: as §1

GABPA = target: T3, GABPA (Homo sapiens, UniProt Q06546 1-454)
T3 sequence: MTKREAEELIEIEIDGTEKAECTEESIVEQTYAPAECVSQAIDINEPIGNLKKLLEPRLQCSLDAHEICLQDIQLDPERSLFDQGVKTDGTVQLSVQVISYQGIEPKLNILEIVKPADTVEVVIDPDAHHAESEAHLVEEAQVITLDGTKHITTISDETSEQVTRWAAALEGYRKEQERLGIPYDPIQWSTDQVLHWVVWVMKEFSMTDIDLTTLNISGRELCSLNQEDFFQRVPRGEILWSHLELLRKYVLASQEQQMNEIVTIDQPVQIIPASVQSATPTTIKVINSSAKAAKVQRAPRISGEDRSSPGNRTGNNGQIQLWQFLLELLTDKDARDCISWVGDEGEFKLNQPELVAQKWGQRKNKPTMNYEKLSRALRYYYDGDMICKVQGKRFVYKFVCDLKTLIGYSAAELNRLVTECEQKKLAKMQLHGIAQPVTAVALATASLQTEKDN
Method in brief: as §1

ERG = target: T4, ERG (Homo sapiens, UniProt P11308 1-479)
T4 sequence: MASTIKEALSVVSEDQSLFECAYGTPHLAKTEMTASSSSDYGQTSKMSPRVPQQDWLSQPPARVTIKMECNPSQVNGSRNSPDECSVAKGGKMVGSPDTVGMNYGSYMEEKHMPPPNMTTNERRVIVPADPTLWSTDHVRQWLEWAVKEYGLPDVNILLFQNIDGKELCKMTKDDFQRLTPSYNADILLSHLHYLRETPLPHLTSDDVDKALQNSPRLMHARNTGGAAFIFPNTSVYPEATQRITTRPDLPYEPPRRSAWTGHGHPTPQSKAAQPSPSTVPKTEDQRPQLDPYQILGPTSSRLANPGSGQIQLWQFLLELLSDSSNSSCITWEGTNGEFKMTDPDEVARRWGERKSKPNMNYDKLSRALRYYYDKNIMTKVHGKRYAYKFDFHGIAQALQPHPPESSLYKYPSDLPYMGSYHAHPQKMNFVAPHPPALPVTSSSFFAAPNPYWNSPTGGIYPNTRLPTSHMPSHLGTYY
Method in brief: as §1

ELF1 = ELF1 (Homo sapiens, UniProt P32519 1-619)
Chain of ELF1 (P32519 whole entry): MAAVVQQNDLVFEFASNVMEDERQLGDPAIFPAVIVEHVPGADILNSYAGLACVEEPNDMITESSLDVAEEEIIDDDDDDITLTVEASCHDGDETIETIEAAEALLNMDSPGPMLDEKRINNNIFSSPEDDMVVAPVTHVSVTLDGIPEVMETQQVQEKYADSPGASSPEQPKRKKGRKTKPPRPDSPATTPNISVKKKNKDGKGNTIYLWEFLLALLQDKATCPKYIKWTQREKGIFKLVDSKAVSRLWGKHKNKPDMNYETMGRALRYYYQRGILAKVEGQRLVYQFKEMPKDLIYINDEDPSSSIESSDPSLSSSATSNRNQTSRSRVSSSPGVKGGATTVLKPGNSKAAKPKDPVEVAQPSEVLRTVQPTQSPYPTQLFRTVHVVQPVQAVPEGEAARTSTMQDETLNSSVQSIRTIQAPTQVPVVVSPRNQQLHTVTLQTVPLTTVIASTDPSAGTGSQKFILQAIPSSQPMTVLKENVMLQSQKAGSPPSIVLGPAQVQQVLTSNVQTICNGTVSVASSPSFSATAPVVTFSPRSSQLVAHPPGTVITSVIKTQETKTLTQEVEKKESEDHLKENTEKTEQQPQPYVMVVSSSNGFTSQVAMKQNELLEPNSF
Method in brief: as §1

EHF = target: T5, EHF (Homo sapiens, UniProt Q9NZC4 1-300)
T5 sequence: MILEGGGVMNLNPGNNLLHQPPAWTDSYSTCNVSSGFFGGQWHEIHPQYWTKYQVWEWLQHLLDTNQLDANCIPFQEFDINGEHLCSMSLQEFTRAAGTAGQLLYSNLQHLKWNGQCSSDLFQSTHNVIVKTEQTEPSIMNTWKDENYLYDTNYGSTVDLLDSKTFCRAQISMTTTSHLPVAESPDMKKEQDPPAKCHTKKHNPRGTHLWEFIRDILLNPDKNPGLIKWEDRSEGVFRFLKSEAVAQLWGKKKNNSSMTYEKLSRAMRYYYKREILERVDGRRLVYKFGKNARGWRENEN
Method in brief: as §1

SPI1 = SPI1 (Homo sapiens, UniProt P17947 1-270)
Method in brief: as §1

ELK3 = target: T6, ELK3 (Homo sapiens, UniProt P41970 1-407)
T6 sequence: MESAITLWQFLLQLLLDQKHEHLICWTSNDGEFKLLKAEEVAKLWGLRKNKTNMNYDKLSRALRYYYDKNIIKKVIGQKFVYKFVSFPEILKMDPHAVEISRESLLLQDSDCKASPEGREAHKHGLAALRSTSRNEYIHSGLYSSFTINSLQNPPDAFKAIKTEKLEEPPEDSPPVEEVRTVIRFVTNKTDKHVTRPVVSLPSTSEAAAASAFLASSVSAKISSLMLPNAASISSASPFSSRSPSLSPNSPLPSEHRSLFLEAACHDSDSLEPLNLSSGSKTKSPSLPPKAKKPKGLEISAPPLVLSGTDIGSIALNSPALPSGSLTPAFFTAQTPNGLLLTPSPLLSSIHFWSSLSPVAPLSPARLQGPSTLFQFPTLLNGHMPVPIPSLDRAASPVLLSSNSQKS
Method in brief: as §1

FEV = target: T7, FEV (Homo sapiens, UniProt Q99581 1-238)
T7 sequence: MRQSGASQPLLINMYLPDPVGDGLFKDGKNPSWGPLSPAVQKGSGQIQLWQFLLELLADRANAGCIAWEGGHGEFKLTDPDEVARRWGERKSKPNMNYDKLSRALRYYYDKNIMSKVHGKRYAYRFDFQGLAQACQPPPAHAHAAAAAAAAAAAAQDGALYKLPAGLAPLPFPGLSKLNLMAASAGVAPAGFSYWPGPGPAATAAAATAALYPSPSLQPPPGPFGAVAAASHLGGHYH
Method in brief: as §1

ETV5 = ETV5 (Homo sapiens, UniProt P41161 1-510)
Chain of ETV5 (P41161 whole entry): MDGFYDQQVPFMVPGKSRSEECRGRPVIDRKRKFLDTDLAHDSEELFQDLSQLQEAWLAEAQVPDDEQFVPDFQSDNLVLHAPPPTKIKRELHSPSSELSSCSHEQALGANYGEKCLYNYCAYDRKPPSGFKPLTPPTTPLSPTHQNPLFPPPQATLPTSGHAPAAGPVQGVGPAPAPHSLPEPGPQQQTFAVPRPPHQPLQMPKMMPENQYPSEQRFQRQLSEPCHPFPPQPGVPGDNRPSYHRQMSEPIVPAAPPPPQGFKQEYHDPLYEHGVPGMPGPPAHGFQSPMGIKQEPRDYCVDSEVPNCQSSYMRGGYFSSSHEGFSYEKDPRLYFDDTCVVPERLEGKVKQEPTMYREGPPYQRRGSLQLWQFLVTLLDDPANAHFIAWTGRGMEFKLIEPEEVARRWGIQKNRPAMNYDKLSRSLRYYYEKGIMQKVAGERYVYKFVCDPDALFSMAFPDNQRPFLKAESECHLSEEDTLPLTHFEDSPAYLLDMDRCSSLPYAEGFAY
Method in brief: as §1

SPIC = target: T8, SPIC (Homo sapiens, UniProt Q8N5J4 1-248)
T8 sequence: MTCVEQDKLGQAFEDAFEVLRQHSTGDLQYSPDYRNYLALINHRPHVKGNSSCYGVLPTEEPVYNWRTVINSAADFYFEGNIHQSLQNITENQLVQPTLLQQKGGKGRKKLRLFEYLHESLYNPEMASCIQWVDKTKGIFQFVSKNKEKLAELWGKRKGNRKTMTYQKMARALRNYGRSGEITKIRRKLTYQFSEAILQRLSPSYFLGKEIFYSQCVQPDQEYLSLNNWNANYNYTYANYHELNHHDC
Method in brief: as §1

ELF4 = ELF4 (Homo sapiens, UniProt Q99607 1-663)
Chain of ELF4 (Q99607 whole entry): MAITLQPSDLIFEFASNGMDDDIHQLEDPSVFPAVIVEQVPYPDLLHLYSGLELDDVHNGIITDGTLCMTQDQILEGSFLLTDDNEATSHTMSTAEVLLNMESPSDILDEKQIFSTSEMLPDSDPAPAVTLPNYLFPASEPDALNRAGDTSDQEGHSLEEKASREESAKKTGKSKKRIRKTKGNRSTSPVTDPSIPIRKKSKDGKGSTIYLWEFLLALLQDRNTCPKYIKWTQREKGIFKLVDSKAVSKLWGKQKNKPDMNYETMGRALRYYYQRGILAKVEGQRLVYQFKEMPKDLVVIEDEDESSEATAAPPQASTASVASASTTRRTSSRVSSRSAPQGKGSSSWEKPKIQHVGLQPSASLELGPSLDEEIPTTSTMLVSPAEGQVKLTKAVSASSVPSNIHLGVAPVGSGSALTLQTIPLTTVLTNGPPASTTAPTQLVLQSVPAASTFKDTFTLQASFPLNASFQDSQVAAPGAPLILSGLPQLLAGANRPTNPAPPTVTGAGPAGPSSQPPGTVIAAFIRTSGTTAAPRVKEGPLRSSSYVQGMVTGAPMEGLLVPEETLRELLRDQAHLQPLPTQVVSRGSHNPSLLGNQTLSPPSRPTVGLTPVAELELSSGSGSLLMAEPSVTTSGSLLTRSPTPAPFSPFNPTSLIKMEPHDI
Method in brief: as §1

ELK4 = target: T9, ELK4 (Homo sapiens, UniProt P28324-2 1-405)
T9 sequence: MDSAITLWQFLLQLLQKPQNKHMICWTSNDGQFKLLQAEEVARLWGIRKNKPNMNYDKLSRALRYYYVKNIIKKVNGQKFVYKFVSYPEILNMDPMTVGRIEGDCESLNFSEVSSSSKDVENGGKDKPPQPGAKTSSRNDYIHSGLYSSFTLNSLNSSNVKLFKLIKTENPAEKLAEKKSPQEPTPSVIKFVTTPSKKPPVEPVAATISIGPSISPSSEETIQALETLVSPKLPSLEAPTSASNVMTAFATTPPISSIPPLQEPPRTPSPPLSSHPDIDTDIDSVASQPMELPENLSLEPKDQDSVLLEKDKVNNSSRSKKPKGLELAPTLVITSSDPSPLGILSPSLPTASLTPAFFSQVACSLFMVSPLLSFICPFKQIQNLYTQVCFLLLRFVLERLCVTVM
Method in brief: as §1

ETV2 = target: T10, ETV2 (Homo sapiens, UniProt O00321 1-342)
T10 sequence: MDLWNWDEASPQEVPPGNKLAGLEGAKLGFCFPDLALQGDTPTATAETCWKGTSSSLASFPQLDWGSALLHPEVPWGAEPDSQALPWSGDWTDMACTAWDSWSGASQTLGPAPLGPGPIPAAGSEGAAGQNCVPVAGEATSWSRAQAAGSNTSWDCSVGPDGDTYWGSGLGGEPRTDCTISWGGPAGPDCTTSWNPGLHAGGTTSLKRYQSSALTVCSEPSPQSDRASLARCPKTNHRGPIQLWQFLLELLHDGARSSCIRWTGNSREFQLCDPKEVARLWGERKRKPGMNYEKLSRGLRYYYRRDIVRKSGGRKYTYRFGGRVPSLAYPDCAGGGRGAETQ
Method in brief: as §1

ELF3 = target: T11, ELF3 (Homo sapiens, UniProt P78545 1-371)
T11 sequence: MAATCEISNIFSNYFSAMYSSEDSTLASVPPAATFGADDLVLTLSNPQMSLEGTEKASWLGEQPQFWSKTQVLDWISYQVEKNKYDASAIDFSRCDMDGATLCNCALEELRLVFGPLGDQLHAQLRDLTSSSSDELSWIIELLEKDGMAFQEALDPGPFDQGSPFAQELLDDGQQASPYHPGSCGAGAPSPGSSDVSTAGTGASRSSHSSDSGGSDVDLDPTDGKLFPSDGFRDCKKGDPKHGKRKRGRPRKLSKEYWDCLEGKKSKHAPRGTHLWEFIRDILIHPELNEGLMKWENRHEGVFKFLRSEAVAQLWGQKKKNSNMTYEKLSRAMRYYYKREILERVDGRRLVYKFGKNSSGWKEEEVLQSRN
Method in brief: as §1

ETV1 = ETV1 (Homo sapiens, UniProt P50549 1-477)
Chain of ETV1 (P50549 whole entry): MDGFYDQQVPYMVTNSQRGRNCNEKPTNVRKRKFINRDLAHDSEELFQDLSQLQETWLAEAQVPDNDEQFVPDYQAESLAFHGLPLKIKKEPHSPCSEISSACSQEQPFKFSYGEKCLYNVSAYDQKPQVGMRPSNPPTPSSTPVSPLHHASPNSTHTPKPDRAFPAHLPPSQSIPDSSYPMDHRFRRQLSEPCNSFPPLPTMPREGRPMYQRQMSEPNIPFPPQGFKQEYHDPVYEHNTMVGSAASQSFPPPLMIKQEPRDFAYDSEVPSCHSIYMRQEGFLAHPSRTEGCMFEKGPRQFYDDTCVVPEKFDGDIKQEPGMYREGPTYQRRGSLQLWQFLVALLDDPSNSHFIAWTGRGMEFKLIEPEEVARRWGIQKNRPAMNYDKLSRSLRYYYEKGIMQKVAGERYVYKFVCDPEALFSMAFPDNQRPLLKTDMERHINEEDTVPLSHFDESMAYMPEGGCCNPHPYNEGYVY
Method in brief: as §1

SPIB = SPIB (Homo sapiens, UniProt Q01892 1-262)
Chain of SPIB (Q01892 whole entry): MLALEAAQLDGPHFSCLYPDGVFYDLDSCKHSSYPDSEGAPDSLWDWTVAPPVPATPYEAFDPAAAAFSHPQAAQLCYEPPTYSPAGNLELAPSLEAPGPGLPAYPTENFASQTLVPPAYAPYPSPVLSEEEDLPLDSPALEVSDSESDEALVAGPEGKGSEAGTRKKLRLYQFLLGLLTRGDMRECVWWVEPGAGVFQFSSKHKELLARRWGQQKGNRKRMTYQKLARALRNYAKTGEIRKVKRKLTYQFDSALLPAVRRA
Method in brief: as §1

Row | Sequence | binding signal (FLI1) | binding signal (ELK1) | binding signal (GABPA) | binding signal (ERG) | binding signal (ELF1) | binding signal (EHF) | binding signal (SPI1) | binding signal (ELK3) | binding signal (FEV) | binding signal (ETV5) | binding signal (SPIC) | binding signal (ELF4) | binding signal (ELK4) | binding signal (ETV2) | binding signal (ELF3) | binding signal (ETV1) | binding signal (SPIB)
1 | CAAGGT | 1.1 fold enrichment (6-mer frequency, TF over GST control) | 1.13 fold enrichment (6-mer frequency, TF over GST control) | 1.03 fold enrichment (6-mer frequency, TF over GST control) | 1.07 fold enrichment (6-mer frequency, TF over GST control) | 1.05 fold enrichment (6-mer frequency, TF over GST control) | 1.13 fold enrichment (6-mer frequency, TF over GST control) | 1.02 fold enrichment (6-mer frequency, TF over GST control) | 1.12 fold enrichment (6-mer frequency, TF over GST control) | 1.04 fold enrichment (6-mer frequency, TF over GST control) | 1.04 fold enrichment (6-mer frequency, TF over GST control) | 1 fold enrichment (6-mer frequency, TF over GST control) | 1.11 fold enrichment (6-mer frequency, TF over GST control) | 1.16 fold enrichment (6-mer frequency, TF over GST control) | 1.12 fold enrichment (6-mer frequency, TF over GST control) | 1.15 fold enrichment (6-mer frequency, TF over GST control) | 1.13 fold enrichment (6-mer frequency, TF over GST control) | –
2 | CCGCGC | 1.12 fold enrichment (6-mer frequency, TF over GST control) | 1.16 fold enrichment (6-mer frequency, TF over GST control) | – | 1.2 fold enrichment (6-mer frequency, TF over GST control) | 1.18 fold enrichment (6-mer frequency, TF over GST control) | 1.05 fold enrichment (6-mer frequency, TF over GST control) | 1.14 fold enrichment (6-mer frequency, TF over GST control) | 1.24 fold enrichment (6-mer frequency, TF over GST control) | 1.11 fold enrichment (6-mer frequency, TF over GST control) | 1.21 fold enrichment (6-mer frequency, TF over GST control) | 1.41 fold enrichment (6-mer frequency, TF over GST control) | 1.07 fold enrichment (6-mer frequency, TF over GST control) | 1.35 fold enrichment (6-mer frequency, TF over GST control) | 1.29 fold enrichment (6-mer frequency, TF over GST control) | 1.01 fold enrichment (6-mer frequency, TF over GST control) | 1.06 fold enrichment (6-mer frequency, TF over GST control) | 1.24 fold enrichment (6-mer frequency, TF over GST control)
